From PubChem BioAssay AID808 (Columbia University Molecular Screening Center, 2007)
Out of some 93,000 compounds screened, about 180 (0.19%) were called active.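 Rule for the calls: active = activation above the screen mean plus 3 SD, with well images confirming the hit on visual review (cut at about 28% in these data, passing the limit was not always enough); inconclusive = activation above that limit but images do not confirm it; inactive = activation not above that limit.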 The sample as a whole holds a higher share of actives than the screen did.

Test: potentiators of TNFa-induced VCAM1 expression, primary screen, imaging, HUVEC, TNFa stimulus, immunofluorescence (AID 808);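 note: signal is the number of cytoplasmic VCAM-1 stained grains per positive cell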
Conditions: HUVEC TNFa-stimulated VCAM-1 immunofluorescence, high-content imaging; at 2 µM; active compounds read high; scaled per plate to unstimulated/TNFa-only wells
For COc1cccc(C(=O)Nc2ccc(NC(=O)c3ccco3)cn2)c1, the activation was 8.2% (inactive).
In the case of Cc1cccc(C)c1N1CCN(S(=O)(=O)N2CCOCC2)CC1, the activation is reported as -11.4% (inactive).
With Cc1cccc2cc(CN(Cc3ccc4c(c3)OCO4)Cc3nnnn3C3CCCC3)c(=O)[nH]c12 the activation was 37.5% (active).
In the case of Cc1n[nH]c(C)c1S(=O)(=O)N1CCCC(C(=O)NCC2COc3ccccc3O2)C1 (stereo not drawn), the activation is reported as -3.9% (inactive).
In the case of CCC(CC)c1nnc(NS(=O)(=O)Cc2ccccc2)s1, the activation is reported as 11.2% (inactive).
For COc1cc(OC)c(C(=O)NC2CCCCCC2)cc1OC, the activation was -3.2% (inactive).
In the case of O=C(c1ccco1)N1CCN(CC(=O)N(C2CCCCC2)C2CCS(=O)(=O)C2)CC1 (stereo not drawn), the activation is reported as -39.3% (inactive).
For COc1ccc(Cl)cc1C(=O)NCC#N, the activation was 5.7% (inactive).
With CN1CCN(c2nc3c(c(=O)[nH]c(=O)n3C)n2Cc2cccc3ccccc23)CC1 the activation was -8.9% (inactive).
For Cc1cc(=O)oc2cc(OCC3CC(c4ccccc4Cl)=NO3)ccc12 (stereo not drawn), the activation was -59.7% (inactive).
For Cc1c(Nc2cc(N3CCCC(C)C3)c3nonc3c2[N+](=O)[O-])c(=O)n(-c2ccccc2)n1C (stereo not drawn), the activation was -5.2% (inactive).
With O=C(Cc1ccc(-n2c(=O)[nH]c3ccccc3c2=O)cc1)N1CCN(c2cccc(Cl)c2)CC1 the activation was -1.2% (inactive).
In the case of COc1ccccc1NC1=NC(c2ccc(Cl)cc2)N=C(N)N1 (stereo not drawn), the activation is reported as -12.5% (inactive).
In the case of Cc1ccc(-n2nc3ccc(NC(=O)/C=C/c4ccco4)cc3n2)cc1C, the activation is reported as -46.8% (inactive).
With COc1ccc(-c2nnc(SCC(=O)NC3CCCCC3)o2)cc1OC the activation was -87.2% (inactive).
In the case of Cc1cc(Nc2ccccc2)n(CCC#N)n1, the activation is reported as -2.1% (inactive).
For COC(=O)c1sc2ncccc2c1OCc1ccc(Cl)cc1Cl, the activation was -10.3% (inactive).
In the case of CCOC(=O)CSc1nc2c(c(=O)n(C)c(=O)n2C)n1Cc1ccccc1F, the activation is reported as -0.2% (inactive).
For COc1ccccc1NC(=O)CSc1nnc(Cn2nnc(-c3ccccc3)n2)n1-c1ccccc1, the activation was 11.3% (inactive).
With Cc1cc(C)n(-c2nc(O)cc(=O)[nH]2)n1 the activation was -0.9% (inactive).
In the case of COC(=O)c1c(-c2cccs2)csc1NC(=O)CSc1ncnc2sc(C)c(C)c12, the activation is reported as 1.8% (inactive).
In the case of CC(=O)Nn1cc2c(=O)n(C)c(=O)n(C)c2c1, the activation is reported as -8.2% (inactive).
For CN(C)S(=O)(=O)c1ccc(N2CCCC2)c(C(=O)NCc2ccccc2)c1, the activation was -5.1% (inactive).
For C=CCn1c2ccccc2c2nnc(SC(CC)C(=O)Nc3nc(C)c(C(=O)OCC)s3)nc21 (stereo not drawn), the activation was 10% (inactive).
For CCCCN=C1N/C(=C\c2ccco2)C(=O)N1c1ccccc1, the activation was -7.6% (inactive).
In the case of COc1cc(C)nc(N2CCCC(C(=O)NCC(C)C)C2)n1 (stereo not drawn), the activation is reported as 5.6% (inactive).
In the case of CCCN1Cc2cccc(C(=O)Nc3ccc(S(=O)(=O)N4CCCCCC4)cc3)c2C1=O, the activation is reported as 1.5% (inactive).
For CCOC(=O)CCP(=O)(O)C(O)(c1ccccc1)c1ccccc1, the activation was -1.8% (inactive).
In the case of O=C(Nc1ncc2c(n1)CC(c1ccco1)CC2=O)c1ccc(Cl)cc1 (stereo not drawn), the activation is reported as -91.4% (inactive).
In the case of Cc1noc(C)c1CSCC(=O)Nc1nc2ccc(Oc3ccccc3)cc2s1, the activation is reported as -4.3% (inactive).
In the case of c1ccc(-c2cn3cccnc3n2)cc1, the activation is reported as -0.6% (inactive).
For COc1ccc(CC(=O)Nc2sc(Cc3ccccc3)c(C)c2C(N)=O)cc1, the activation was 8.4% (inactive).
With O=C(Nc1ccc(F)cc1)c1cccnc1N1CCOCC1 the activation was -3.5% (inactive).
In the case of COc1ccc(OC)c(NC(=O)CCN2CCC(C)CC2)c1, the activation is reported as 1.4% (inactive).
In the case of CCCOc1cc(C)c(S(=O)(=O)n2nnc3ccccc32)cc1C, the activation is reported as 45.5% (active).
For O=C(Cn1cnc2c(nnn2Cc2ccc(F)cc2)c1=O)NCc1ccc2c(c1)OCO2, the activation was -6.6% (inactive).
In the case of Cc1c(C(=O)OCC(=O)N(CCC#N)c2ccccc2)oc2c1ccc1ccccc12, the activation is reported as -4.9% (inactive).
For CC(=O)c1cnn(-c2cc(Oc3ccc(F)cc3)ncn2)c1C, the activation was 50.8% (active).
For Cc1nnc(SCC(=O)NC2CCCC2)s1, the activation was -13.9% (inactive).
In the case of CCOc1ccc(N=C2NC(=O)S/C2=C\c2ccc(O)cc2)cc1, the activation is reported as 29.2% (active).
With Cc1ccc(C(=O)Nc2ccc3c(c2)OCO3)cc1S(=O)(=O)N1CCCCC1 the activation was 7.1% (inactive).
For Cc1ccc(Cn2nnc3c(=O)n(CC(=O)N4CCCCC4)cnc32)cc1, the activation was 5.6% (inactive).
For CC(C)N1C(=O)C2C(C(=O)NC3CCCCC3)C3C=CC2(O3)C1C(=O)NC1CCCC1 (stereo not drawn), the activation was -10.8% (inactive).
In the case of COc1ccc(F)cc1S(=O)(=O)Nc1ccc2c(c1)OCO2, the activation is reported as 22.9% (inactive).
With Cc1ccc(F)cc1NC(=O)c1ccc2c(c1)OCO2 the activation was -96.8% (inactive).
In the case of COCCNC(=O)c1snc2ccc(Cl)cc12, the activation is reported as 11.1% (inactive).
In the case of COc1ccc2c(c1OC)C(=O)N(c1ncn[nH]1)C2, the activation is reported as -7.1% (inactive).
In the case of Cc1ccc(S(=O)(=O)N2CCCC2C(=O)NCc2ccco2)cc1 (stereo not drawn), the activation is reported as 6.4% (inactive).
For NNC(=O)C1CCCn2c1nc1sc3c(c1c2=O)CCCC3 (stereo not drawn), the activation was -4.7% (inactive).
In the case of Cc1cccc(C)c1OC(=O)CSc1nnc(-c2ccccc2)o1, the activation is reported as 3.9% (inactive).
For CCC(c1nnnn1Cc1ccco1)N(CCc1ccccc1)Cc1cc2cccc(C)c2[nH]c1=O (stereo not drawn), the activation was -0.4% (inactive).
In the case of COc1ccc(-c2c3c(=O)n(C)c(=O)n(C)c3cn2-c2cccc(OC)c2)cc1, the activation is reported as -7.7% (inactive).
With Cn1c(C(=O)OC(C(=O)NC2CCCCC2)c2ccccn2)cc2sccc21 (stereo not drawn) the activation was 7.6% (inactive).
For COc1ccc(-c2cc(C(F)(F)F)nc(SCCC(=O)NCc3ccco3)n2)cc1, the activation was -32.5% (inactive).
For Cc1cc(Cl)c(S(=O)(=O)NCC2CCCO2)cc1OCC(N)=O (stereo not drawn), the activation was 25.1% (inactive).
With Cc1ccc(CNC(=O)CCCNC(=O)c2ccc(Cl)cc2)n1C the activation was 7.4% (inactive).
For O=C(Nc1ccc2nc3n(c(=O)c2c1)CCCCC3)c1ccccc1Cl, the activation was -7.6% (inactive).
With COc1cccc(OCc2cc(/C=N/NC(=O)c3nc(Cl)c(Cl)c(N)c3Cl)ccc2OC)c1 the activation was -6.7% (inactive).
With O=C(Nc1nccs1)C1CCN(S(=O)(=O)c2ccc(Cl)c(C(F)(F)F)c2)CC1 the activation was -9.5% (inactive).
In the case of CCOC(=O)c1c(N=CN(C)C)c(C#N)c2n1CCCC2, the activation is reported as -8.6% (inactive).
For Cn1c2ccccc2c2c(C(=O)N3CCN(c4ccc(F)cc4)CC3)cn(C3CCCC3)c(=O)c21, the activation was -11.3% (inactive).
With Cc1ccc2c(Cl)c(C(=O)NCCCn3ccnc3)sc2c1 the activation was -28.3% (inactive).
With Cc1cnc(NC(=O)C2CCCC2)s1 the activation was -57.6% (inactive).
For COc1ccc(C(=O)OCC(=O)NCC2CCCCC2)cc1S(=O)(=O)N1CCCc2ccccc21, the activation was -5.3% (inactive).
With CCOC(=O)N1CCN(C(=O)c2cc3c(ccc4ccccc43)oc2=O)CC1 the activation was -5.2% (inactive).
With CSc1nnc2c(n1)OC(c1cn(C)c3ccccc13)N(C(C)=O)c1ccccc1-2 (stereo not drawn) the activation was -5% (inactive).
With O=[N+]([O-])c1ccccc1OCCCCN1CCCCC1 the activation was -6.6% (inactive).
For Cc1ccc(OCc2nnc(NC(=O)OCC(C)C)s2)cc1, the activation was 0.2% (inactive).
For COc1ccc2c(c1)C=CC1(O2)N(CCO)c2ccccc2C1(C)C (stereo not drawn), the activation was 1.4% (inactive).
In the case of O=C(CCCn1c(=O)[nH]c2cc(Cl)ccc2c1=O)NCCN1CCN(c2ccccc2)CC1, the activation is reported as 4% (inactive).
In the case of Cc1ccc2c(c1)sc1ncc(NC(=O)c3ccccc3)c(=O)n12, the activation is reported as -3.1% (inactive).
With COc1ccc(-n2nnnc2SCC(=O)c2ccc(OC)c(OC)c2)cc1 the activation was -6.6% (inactive).
In the case of Cc1ccc(S(=O)(=O)NC(=O)N2CCCC(C)(C)C2)cc1, the activation is reported as 4.1% (inactive).
For C=C(Cl)COC(=O)C1C2C=CC(C2)C1C(=O)O (stereo not drawn), the activation was 12.1% (inactive).
For CCCCN(C)C(=O)C1CCN(Cc2ccccn2)CC1, the activation was 35.5% (active).
For CCC(C)(C)n1nnnc1C(c1cccs1)N1CCN(c2nc3ccccc3s2)CC1 (stereo not drawn), the activation was 0.6% (inactive).
For O=C(Nc1ccncc1)c1c(F)cccc1F, the activation was 76.2% (active).
In the case of COc1ccc(C(C(=O)NCc2ccccc2)N(Cc2cccs2)C(=O)c2cnccn2)cc1 (stereo not drawn), the activation is reported as -2.8% (inactive).
For C=CCOc1ccc(/C=N/n2cncn2)cc1OC, the activation was 4.4% (inactive).
With CCOC(=O)N1CCN(C(c2cccnc2)c2ccc3cccnc3c2O)CC1 (stereo not drawn) the activation was -10% (inactive).
With CSc1ccc(CCNC(=O)C2CCN(c3nnc(-n4cccc4)s3)CC2)cc1 the activation was -2.8% (inactive).
For Cn1c(=O)n(C)c2cc(CNc3ccc(N4CCOCC4)c(C(=O)O)c3)ccc21, the activation was -26.1% (inactive).
With Cc1ccc(OCC(O)CN2CCN(CC(O)COc3ccc(C)cc3Cl)CC2)c(Cl)c1 (stereo not drawn) the activation was -1.2% (inactive).
For C=C(C)CNC(=S)/N=c1\scc(C)n1CC, the activation was -4.4% (inactive).
For CCOC(=O)N1CCN(C(=O)CN(c2ccc(C)c(C)c2)S(=O)(=O)c2ccccc2)CC1, the activation was 0.5% (inactive).
With CC(C)Nc1nc(N(c2ccccc2)c2ccccc2)nc(-n2ccnc2)n1 the activation was 3.2% (inactive).
For O=C(NCc1cccnc1)Nc1ccccc1F, the activation was 10.6% (inactive).
With Cc1ccc(OCC(=O)Nc2cccc3c2CCCC3)cc1C the activation was -1.7% (inactive).
In the case of Cc1cccc(Cn2c(SCCO)nc3c2c(=O)n(C)c(=O)n3C)c1, the activation is reported as -4.1% (inactive).
For Cc1cc(NC(=O)COc2ccc(Cl)cc2Cl)n(CCC#N)n1, the activation was 4.1% (inactive).
In the case of O=C1CC(Sc2ncn[nH]2)C(=O)N1c1ccccc1 (stereo not drawn), the activation is reported as 4.7% (inactive).
With O=C(CS(=O)(=O)c1cn(Cc2cccc(F)c2)c2ccccc12)N1CCCCC1 the activation was -50.1% (inactive).
In the case of Cc1ccc(-c2csc(NC(=O)c3cccs3)n2)cc1, the activation is reported as 5.6% (inactive).
For Cc1[nH]c2ccccc2c1C(=O)CSCC(=O)O, the activation was 4.2% (inactive).
With O=C(NCCN1CCN(Cc2ccccc2)CC1)c1cc2c(=O)[nH]c3ccccc3c2s1 the activation was 2.1% (inactive).
For Cc1c(-c2ccccc2)nc(N)c(C#N)c1-c1cccs1, the activation was -3.7% (inactive).
With Cc1ccc(S(=O)(=O)N(CC(=O)NCCSC2CCCCC2)c2ccccc2F)cc1 the activation was 8.5% (inactive).
In the case of CCCN1C(=O)C(NC(C)=O)c2cc(OC)ccc21 (stereo not drawn), the activation is reported as -5.9% (inactive).
